Test [1] in a line: ATG_TGFb_CIS: Attagene CIS-FACTORIAL HepG2 Assay for human Transforming Growth Factor (TGF) (AID 2282967; active means hit-call score of the fitted dose curve at least 0.9, where 1 is the maximum; inactive means score below 0.9). Conditions: HepG2 Attagene CIS TGFb reporter, mRNA transcription; actives raise or lower the signal. The procedure, abridged: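 HepG2 cells transiently transfected with cis-promoter-driven multiplexed reporter units; 24 h compound exposure. Reporter mRNA measured by RT-PCR, 6-FAM labeling, HpaI digestion and capillary electrophoresis; bidirectional fit versus DMSO baseline.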

A short description of test [2]: ATG_VDRE_CIS: Attagene CIS-FACTORIAL HepG2 Assay for human Vitamin D Receptor Element (VDRE) (AID 2282968; active means hit-call score of the fitted dose curve at least 0.9, where 1 is the maximum; inactive means score below 0.9). The conditions noted are these: HepG2 VDRE cis-reporter transcription, actives raise or lower the signal. The procedure, abridged: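 In transiently transfected HepG2 liver cells, gain or loss of reporter mRNA after 24 h exposure is scored relative to DMSO, using fluorescence detection by capillary electrophoresis of RT-PCR products.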

Test [3] has as its target Nuclear receptor subfamily 1 group I member 3 (Homo sapiens) (UniProt Q14994). Briefly: ATG_CAR_TRANS: Attagene TRANS-FACTORIAL HepG2 Assay for human Constitutive Androstane Receptor (CAR) (AID 2282969).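 Further: activators raise reporter mRNA above DMSO so AC50 marks induction.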 Conditions: HepG2 Attagene TRANS-FACTORIAL CAR reporter. An outline of the steps:
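Readout is reporter mRNA induction, quantified by fluorescent primer extension and capillary electrophoresis after RT-PCR. Cells were HepG2 transiently carrying chimeric NR-Gal4 constructs with GAL4-UAS reporters, treated for 24 h; activity scored upward from DMSO.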

Test [4] concerns the target Estrogen receptor (Homo sapiens) (UniProt P03372). Briefly: ATG_ERa_TRANS: Attagene TRANS-FACTORIAL HepG2 Assay for human Estrogen Receptor alpha (ERa) (AID 2282970). The conditions noted are these: HepG2 Attagene TRANS ERa GAL4 reporter, mRNA. The procedure, abridged: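 After 24 h of compound treatment, RNA from HepG2 cells bearing transfected GAL4-UAS reporter constructs is converted to cDNA, amplified and fluorescently labelled. Capillary electrophoresis resolves the ERa-linked reporter; DMSO serves as negative control.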

Test [5] has as its target X-box-binding protein 1 (Homo sapiens) (UniProt P17861). Briefly: ATG_Xbp1_CIS: Attagene CIS-FACTORIAL HepG2 Assay for human X-box Binding Protein 1 (XBP1) (AID 2282972; active means hit-call score of the fitted dose curve at least 0.9, where 1 is the maximum; inactive means score below 0.9). The conditions noted are these: HepG2 XBP1 cis-element reporter, Attagene multiplex; actives raise or lower the signal. An outline of the steps:
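HepG2 cells transiently transfected with multiple cis-element reporter units report endogenous TF activity; 24 h exposure, then reporter mRNA measured by RT-PCR, 6-FAM labelling, HpaI digestion and capillary electrophoresis. Bidirectional fitting versus DMSO.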

The nature of test [6]: ATG_M_19_TRANS: Attagene TRANS-FACTORIAL HepG2 Assay for M19 Transcription Factor (Internal Marker) (AID 2282974). The conditions noted are these: HepG2 Attagene TRANS-FACTORIAL M19 internal marker reporter. An outline of the steps:
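24 h chemical exposure of transiently transfected HepG2 (MRTU library). RNA → oligo(dT) RT → PCR → 6-FAM labelling → HpaI cut → CE fluorescence. Positive-direction fit vs DMSO baseline; background internal-marker readout.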

Test [7] can be described thus: ATG_GAL4_TRANS: Attagene TRANS-FACTORIAL HepG2 Assay for GAL4 (Internal Marker) (AID 2282976). The conditions noted are these: HepG2 Attagene TRANS GAL4 internal marker reporter. The procedure, abridged:
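RT-PCR/capillary electrophoresis readout of reporter mRNA. HepG2, transient MRTU transfection (GAL4-UAS reporters), 24 h compound exposure. Background-control endpoint, positive direction vs DMSO baseline.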

Test [8] concerns the target Glucocorticoid receptor (Homo sapiens) (UniProt P04150). Briefly: ATG_GR_TRANS: Attagene TRANS-FACTORIAL HepG2 Assay for human Glucocorticoid Receptor (GR) (AID 2282978).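 Further: activators score as hits since higher reporter transcript over DMSO is fitted.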 Conditions: HepG2 Attagene TRANS GR reporter, mRNA transcription. The procedure, abridged:
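Transient MRTU transfection of HepG2 (GAL4-UAS reporters, exogenous NR-GAL4 chimeras), 24 h dosing. Readout: reporter transcript via RT-PCR + capillary electrophoresis fluorescence. Positive direction vs DMSO baseline.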

Test [9] is described as follows: ATG_M_32_TRANS: Attagene TRANS-FACTORIAL HepG2 Assay for M32 Transcription Factor (Internal Marker) (AID 2282984).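 Further: transcript level of a background control reporter unit measured by RT-PCR and capillary electrophoresis.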 The conditions noted are these: HepG2 Attagene TRANS M32 internal marker reporter. An outline of the steps: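 Using transiently transfected HepG2 cells exposed to test chemicals for 24 h, reporter transcripts are converted to labelled cDNA fragments and quantified by capillary electrophoresis. DMSO defines the activity baseline.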

For test [10], the target named is Nuclear receptor subfamily 4 group A member 2 (Homo sapiens) (UniProt P43354). Briefly: ATG_NURR1_TRANS: Attagene TRANS-FACTORIAL HepG2 Assay for human Nuclear Receptor Related Protein 1 (NURR1) (AID 2282985). Conditions: HepG2 Attagene TRANS reporter, mRNA readout. The procedure, abridged: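 Cells: HepG2, transiently transfected. Exposure: 24 h. Detection: fluorescence of labelled RT-PCR products separated by capillary electrophoresis; upward fit versus DMSO.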

In test [11] the target is Transcriptional activator Myb (Homo sapiens) (UniProt P10242). Put plainly: ATG_Myb_CIS: Attagene CIS-FACTORIAL HepG2 Assay for human Myeloblastosis (Myb) Proto-Oncogene Transcription Factor (AID 2282986; active means hit-call score of the fitted dose curve at least 0.9, where 1 is the maximum; inactive means score below 0.9). The conditions noted are these: HepG2 Attagene CIS-FACTORIAL Myb reporter transcription; actives raise or lower the signal. The procedure, abridged:
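HepG2, transient MRTU transfection (cis-element promoters, endogenous TF activity), 24 h compound exposure. Readout: reporter mRNA via RT-PCR, 6-FAM labeling, HpaI digest, capillary electrophoresis. Gain/loss fit vs DMSO.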

Test [12] addresses Nuclear respiratory factor 1 (Homo sapiens) (UniProt Q16656). Briefly: ATG_NRF1_CIS: Attagene CIS-FACTORIAL HepG2 Assay for human Nuclear Respiratory Factor 1 (NRF1) Orphan Gene (AID 2282987; active means hit-call score of the fitted dose curve at least 0.9, where 1 is the maximum; inactive means score below 0.9). Conditions: HepG2 NRF1 cis-element reporter, Attagene multiplex; actives raise or lower the signal. An outline of the steps:
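Endogenous NRF1-driven reporter transcription measured in transiently transfected human HepG2 liver cells. Readout: reporter mRNA by RT-PCR and capillary electrophoresis with fluorescence detection, 24 h post-dosing. Gain or loss of signal fitted relative to DMSO baseline.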

The target in test [13] is Steroid hormone receptor ERR1 (Homo sapiens) (UniProt P11474). Put plainly: ATG_ERRa_TRANS: Attagene TRANS-FACTORIAL HepG2 Assay for human Estrogen-Related Receptor alpha (ERRa) (AID 2282971). The conditions noted are these: HepG2 Attagene TRANS reporter, ERRa transactivation. An outline of the steps:
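Transfected HepG2, 24 h dosing, ERRa-Gal4 chimera driving GAL4-UAS reporter. Readout: reporter mRNA via RT-PCR plus capillary electrophoresis (fluorescence). Positive direction vs DMSO control.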

In test [14] the target is Androgen receptor (Homo sapiens) (UniProt P10275). Briefly: ATG_AR_TRANS: Attagene TRANS-FACTORIAL HepG2 Assay for human Androgen Receptor (AR) (AID 2282973). The conditions noted are these: HepG2 Attagene TRANS-FACTORIAL AR reporter transcription. An outline of the steps:
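Readout is reporter transcript abundance, quantified by fluorescent RT-PCR products separated on capillary electrophoresis. Human HepG2 liver cells carried transiently transfected NR-Gal4 chimera plus GAL4-UAS reporter constructs and were dosed for 24 h; activity scored upward versus DMSO.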

Test [15] addresses Oxysterols receptor LXR-alpha (Homo sapiens) (UniProt Q13133). Put plainly: ATG_LXRa_TRANS: Attagene TRANS-FACTORIAL HepG2 Assay for human Liver X Receptor alpha (LXRa) (AID 2282980). The conditions noted are these: HepG2 Attagene TRANS reporter, LXRa transactivation. An outline of the steps:
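Read-out: reporter transcript levels by RT-PCR plus capillary electrophoresis, fluorescence intensity. Transiently transfected HepG2, exogenous NR-GAL4 chimera, GAL4-UAS reporters; 24 h compound exposure. Activity = increase over DMSO negative control.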

In test [16] the target is Oxysterols receptor LXR-beta (Homo sapiens) (UniProt P55055). Briefly: ATG_LXRb_TRANS: Attagene TRANS-FACTORIAL HepG2 Assay for human Liver X Receptor beta (LXRb) (AID 2282981). The conditions noted are these: HepG2 Attagene TRANS GAL4-LXRb reporter, mRNA. An outline of the steps: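 Cells: HepG2, transiently transfected with GAL4-UAS reporter units plus LXRb-Gal4 fusion. Treatment: 24 h. Detection: reporter mRNA by RT-PCR, 6-FAM labelling, HpaI digestion, capillary electrophoresis.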

For test [17], the target named is Bile acid receptor (Homo sapiens) (UniProt Q96RI1). Briefly: ATG_FXR_TRANS: Attagene TRANS-FACTORIAL HepG2 Assay for Farnesoid X Receptor (FXR) (AID 2282979).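 Further: hits raise reporter mRNA above DMSO so AC50 marks FXR activation.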 Conditions: HepG2 Attagene TRANS FXR-GAL4 reporter transcription. An outline of the steps:
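Read-out: fluorescent reporter transcripts quantified by capillary electrophoresis after RT-PCR of total RNA. Source cells were HepG2 transiently carrying chimeric NR-GAL4 plus GAL4-UAS reporter units, dosed 24 h. Activity fitted upward relative to DMSO baseline.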

Test [18] can be described thus: ATG_M_06_TRANS: Attagene TRANS-FACTORIAL HepG2 Assay for M06 Transcription Factor (Internal Marker) (AID 2282983). The conditions noted are these: HepG2 Attagene TRANS M06 internal marker reporter. The procedure, abridged:
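After a 24 h chemical treatment of transfected HepG2, RNA underwent DNase I treatment, reverse transcription and reporter-specific PCR; labelled, HpaI-digested products were sized by capillary electrophoresis. Signal increase relative to DMSO defined activity.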

Test [19] concerns the target Estrogen-related receptor gamma (Homo sapiens) (UniProt P62508). Put plainly: ATG_ERRg_TRANS: Attagene TRANS-FACTORIAL HepG2 Assay for human Estrogen-Related Receptor gamma (ERRg) (AID 2282977).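 Further: hits increase reporter signal over DMSO so potencies reflect activators.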 The conditions noted are these: HepG2 Attagene TRANS reporter, ERRg transactivation. An outline of the steps: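 HepG2 cells transiently transfected with multiplexed GAL4-UAS reporter units and chimeric NR-Gal4 constructs were exposed to test chemicals for 24 h. Reporter mRNA was measured by RT-PCR, 6-FAM primer extension, HpaI digestion and capillary electrophoresis; gain-of-signal versus DMSO.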

For test [20], the target named is Hepatocyte nuclear factor 4-alpha (Homo sapiens) (UniProt P41235). Briefly: ATG_HNF4a_TRANS: Attagene TRANS-FACTORIAL HepG2 Assay for human Hepatocyte Nuclear Factor 4 alpha (HNF4a) (AID 2282982). The conditions noted are these: HepG2 HNF4a transactivation reporter, mRNA readout. The procedure, abridged:
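Transfected HepG2 reporter cells are dosed for 24 h; reporter RNA is reverse-transcribed, amplified, fluorescently labelled and HpaI-digested before CE sizing. Positive-direction fit against DMSO.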

By AC50 is commonly meant the midpoint of the concentration-response curve, whichever way the signal moves.

Each structure is given as a SMILES string. Records with an inconclusive call do not appear. Calls of active or inactive are those of the source. How the source made its calls, unless noted: active means hit-call score of the fitted dose curve at least 0.9, where 1 is the maximum; inconclusive means response in the unintended direction; inactive means score below 0.9.

Sequence of Steroid hormone receptor ERR1 (Homo sapiens) (P11474 whole entry, looked up, the tested form may be a part): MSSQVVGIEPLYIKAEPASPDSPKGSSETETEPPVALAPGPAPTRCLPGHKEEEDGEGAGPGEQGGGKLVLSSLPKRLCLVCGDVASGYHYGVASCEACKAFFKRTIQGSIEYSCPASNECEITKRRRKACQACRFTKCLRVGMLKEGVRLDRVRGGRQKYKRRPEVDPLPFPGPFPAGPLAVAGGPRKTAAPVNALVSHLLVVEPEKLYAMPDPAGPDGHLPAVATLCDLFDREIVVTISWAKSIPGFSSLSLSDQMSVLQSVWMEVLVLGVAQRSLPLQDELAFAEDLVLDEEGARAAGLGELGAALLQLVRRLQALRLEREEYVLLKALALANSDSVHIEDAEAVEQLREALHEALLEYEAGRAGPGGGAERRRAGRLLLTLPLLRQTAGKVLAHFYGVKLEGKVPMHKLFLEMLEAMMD
Sequence of Transcriptional activator Myb (Homo sapiens) (P10242 whole entry, looked up): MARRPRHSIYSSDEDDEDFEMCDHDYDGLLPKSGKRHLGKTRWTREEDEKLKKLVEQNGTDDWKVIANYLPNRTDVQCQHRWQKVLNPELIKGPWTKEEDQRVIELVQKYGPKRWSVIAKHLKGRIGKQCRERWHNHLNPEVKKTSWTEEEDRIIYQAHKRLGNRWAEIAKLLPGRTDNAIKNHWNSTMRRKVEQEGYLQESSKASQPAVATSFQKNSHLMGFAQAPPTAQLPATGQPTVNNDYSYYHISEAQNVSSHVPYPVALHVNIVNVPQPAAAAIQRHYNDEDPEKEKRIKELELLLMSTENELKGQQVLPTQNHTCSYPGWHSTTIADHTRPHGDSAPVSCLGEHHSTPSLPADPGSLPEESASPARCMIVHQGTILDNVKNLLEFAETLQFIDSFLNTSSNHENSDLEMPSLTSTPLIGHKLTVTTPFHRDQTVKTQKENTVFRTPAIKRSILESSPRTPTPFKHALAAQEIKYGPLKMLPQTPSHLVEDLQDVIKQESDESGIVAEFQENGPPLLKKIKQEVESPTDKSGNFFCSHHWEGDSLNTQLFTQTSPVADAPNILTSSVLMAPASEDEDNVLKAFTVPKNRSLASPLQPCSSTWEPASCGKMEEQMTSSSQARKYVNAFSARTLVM
Sequence of X-box-binding protein 1 (Homo sapiens) (P17861 whole entry, looked up): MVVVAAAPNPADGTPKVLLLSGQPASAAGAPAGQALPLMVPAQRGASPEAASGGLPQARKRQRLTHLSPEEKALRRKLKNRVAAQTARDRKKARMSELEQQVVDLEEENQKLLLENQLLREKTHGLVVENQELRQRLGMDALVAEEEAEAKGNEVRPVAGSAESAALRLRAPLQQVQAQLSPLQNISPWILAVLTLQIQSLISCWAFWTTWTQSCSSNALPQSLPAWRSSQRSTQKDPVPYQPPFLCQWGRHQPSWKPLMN
Sequence of Nuclear receptor subfamily 1 group I member 3 (Homo sapiens) (Q14994 whole entry, looked up, the tested form may be a part): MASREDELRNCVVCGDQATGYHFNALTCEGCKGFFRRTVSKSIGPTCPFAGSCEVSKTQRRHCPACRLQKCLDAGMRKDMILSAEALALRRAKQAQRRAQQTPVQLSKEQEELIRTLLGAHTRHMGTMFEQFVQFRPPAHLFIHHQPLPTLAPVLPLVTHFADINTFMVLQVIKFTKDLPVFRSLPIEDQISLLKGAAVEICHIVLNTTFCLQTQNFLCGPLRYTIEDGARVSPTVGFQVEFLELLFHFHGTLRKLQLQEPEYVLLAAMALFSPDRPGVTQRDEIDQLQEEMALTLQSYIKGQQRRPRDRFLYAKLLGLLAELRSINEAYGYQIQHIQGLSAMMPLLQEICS
Sequence of Nuclear receptor subfamily 4 group A member 2 (Homo sapiens) (P43354 whole entry, looked up): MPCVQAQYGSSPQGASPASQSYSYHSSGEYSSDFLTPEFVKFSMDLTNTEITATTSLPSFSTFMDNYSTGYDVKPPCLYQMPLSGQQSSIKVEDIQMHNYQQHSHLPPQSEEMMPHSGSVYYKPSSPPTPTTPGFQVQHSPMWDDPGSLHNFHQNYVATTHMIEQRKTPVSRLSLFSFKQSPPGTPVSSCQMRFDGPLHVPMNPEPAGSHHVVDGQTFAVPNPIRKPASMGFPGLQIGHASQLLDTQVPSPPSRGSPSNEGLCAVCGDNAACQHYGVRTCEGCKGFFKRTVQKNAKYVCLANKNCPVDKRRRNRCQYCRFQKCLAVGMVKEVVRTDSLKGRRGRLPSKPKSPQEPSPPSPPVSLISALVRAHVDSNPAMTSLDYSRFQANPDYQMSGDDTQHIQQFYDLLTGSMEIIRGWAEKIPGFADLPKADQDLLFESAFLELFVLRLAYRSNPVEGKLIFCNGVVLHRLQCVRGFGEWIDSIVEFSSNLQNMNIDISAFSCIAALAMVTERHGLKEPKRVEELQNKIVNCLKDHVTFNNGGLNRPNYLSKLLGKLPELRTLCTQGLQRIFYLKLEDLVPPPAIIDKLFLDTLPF
Sequence of Nuclear respiratory factor 1 (Homo sapiens) (Q16656 whole entry, looked up): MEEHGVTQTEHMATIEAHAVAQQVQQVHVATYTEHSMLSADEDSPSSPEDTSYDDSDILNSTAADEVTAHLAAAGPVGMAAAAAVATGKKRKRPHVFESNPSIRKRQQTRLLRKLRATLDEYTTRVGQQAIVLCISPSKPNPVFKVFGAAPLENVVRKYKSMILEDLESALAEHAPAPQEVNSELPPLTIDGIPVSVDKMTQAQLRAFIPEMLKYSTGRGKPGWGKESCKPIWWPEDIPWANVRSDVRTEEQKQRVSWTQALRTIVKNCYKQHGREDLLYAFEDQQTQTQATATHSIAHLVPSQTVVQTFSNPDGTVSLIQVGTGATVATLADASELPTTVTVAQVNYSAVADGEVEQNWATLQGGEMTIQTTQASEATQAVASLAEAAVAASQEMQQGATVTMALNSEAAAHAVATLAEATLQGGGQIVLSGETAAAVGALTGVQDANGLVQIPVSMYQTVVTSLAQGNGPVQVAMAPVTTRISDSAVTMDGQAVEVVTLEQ
Sequence of Oxysterols receptor LXR-alpha (Homo sapiens) (Q13133 whole entry, looked up, the tested form may be a part): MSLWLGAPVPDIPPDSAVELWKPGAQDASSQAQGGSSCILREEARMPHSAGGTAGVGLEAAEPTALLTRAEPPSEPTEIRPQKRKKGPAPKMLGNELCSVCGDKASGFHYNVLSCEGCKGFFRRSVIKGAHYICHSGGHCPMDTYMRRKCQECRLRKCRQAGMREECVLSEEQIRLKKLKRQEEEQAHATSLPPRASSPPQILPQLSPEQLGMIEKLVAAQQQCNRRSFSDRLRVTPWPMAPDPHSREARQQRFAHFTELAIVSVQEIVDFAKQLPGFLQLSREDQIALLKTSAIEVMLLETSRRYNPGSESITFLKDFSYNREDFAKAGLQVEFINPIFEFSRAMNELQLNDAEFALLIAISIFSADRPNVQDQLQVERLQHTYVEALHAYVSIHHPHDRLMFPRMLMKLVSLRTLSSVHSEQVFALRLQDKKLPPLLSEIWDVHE
Sequence of Estrogen receptor (Homo sapiens) (P03372 whole entry, looked up, the tested form may be a part): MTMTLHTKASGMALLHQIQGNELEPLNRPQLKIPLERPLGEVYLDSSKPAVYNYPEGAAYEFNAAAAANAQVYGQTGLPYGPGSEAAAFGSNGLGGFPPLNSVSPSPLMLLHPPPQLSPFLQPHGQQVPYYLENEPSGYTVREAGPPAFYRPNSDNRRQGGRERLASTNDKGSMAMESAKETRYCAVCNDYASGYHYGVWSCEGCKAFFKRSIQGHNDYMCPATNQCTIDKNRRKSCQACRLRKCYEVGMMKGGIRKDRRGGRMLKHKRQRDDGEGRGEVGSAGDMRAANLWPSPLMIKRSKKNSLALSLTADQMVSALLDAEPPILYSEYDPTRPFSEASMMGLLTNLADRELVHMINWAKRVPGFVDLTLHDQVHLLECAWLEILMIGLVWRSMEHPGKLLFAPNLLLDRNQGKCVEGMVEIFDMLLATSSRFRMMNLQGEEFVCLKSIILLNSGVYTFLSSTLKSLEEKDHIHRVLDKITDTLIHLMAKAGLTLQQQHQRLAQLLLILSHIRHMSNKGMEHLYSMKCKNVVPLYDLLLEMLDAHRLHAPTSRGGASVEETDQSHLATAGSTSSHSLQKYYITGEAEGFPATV
Sequence of Glucocorticoid receptor (Homo sapiens) (P04150 whole entry, looked up, the tested form may be a part): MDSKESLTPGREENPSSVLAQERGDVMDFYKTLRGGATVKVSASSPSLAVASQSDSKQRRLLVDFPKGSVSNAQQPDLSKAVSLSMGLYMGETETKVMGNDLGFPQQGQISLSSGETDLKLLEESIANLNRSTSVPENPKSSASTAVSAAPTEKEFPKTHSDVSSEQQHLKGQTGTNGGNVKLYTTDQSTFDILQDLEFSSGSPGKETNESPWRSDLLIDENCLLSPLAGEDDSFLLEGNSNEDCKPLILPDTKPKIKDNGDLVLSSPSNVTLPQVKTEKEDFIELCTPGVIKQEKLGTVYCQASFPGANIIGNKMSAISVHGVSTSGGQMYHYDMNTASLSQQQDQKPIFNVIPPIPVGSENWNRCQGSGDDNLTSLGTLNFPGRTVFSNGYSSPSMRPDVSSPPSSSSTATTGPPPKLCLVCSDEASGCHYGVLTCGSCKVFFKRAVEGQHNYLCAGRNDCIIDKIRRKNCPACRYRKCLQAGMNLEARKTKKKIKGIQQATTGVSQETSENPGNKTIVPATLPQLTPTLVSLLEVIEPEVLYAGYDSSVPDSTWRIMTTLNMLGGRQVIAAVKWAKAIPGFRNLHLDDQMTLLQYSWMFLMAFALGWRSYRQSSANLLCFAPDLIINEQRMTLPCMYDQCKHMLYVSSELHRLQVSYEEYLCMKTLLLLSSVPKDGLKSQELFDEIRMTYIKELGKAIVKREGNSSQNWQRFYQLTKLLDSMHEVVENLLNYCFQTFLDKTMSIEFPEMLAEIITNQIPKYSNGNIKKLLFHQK

In the case of `CCOP(=S)(OCC)SCSc1cc(Cl)ccc1Cl`, the molecule was called inactive in test [1], in test [2], in test [3], in [4], in test [5] and in test [6]. The result in test [7], in test [8], in test [9], in [10], in test [11] and in test [12] was inactive.
For the molecule `O=C(Cl)OCCOCCOC(=O)Cl`, the molecule was classed as inactive in test [1], in test [2], in test [3], in [4], in test [13] and in test [5]. The molecule was classed as inactive in test [14], in [6], in test [15], in test [16], in test [9] and in test [11]. The call in [12] was inactive.
As for `CNC(=O)N(C)c1nc2ccccc2s1`, the molecule was called inactive in test [1], in test [2], in [3], in test [13], in test [5] and in [14]. Besides, the outcome in test [7], in [8], in test [17], in [15], in test [16] and in [18] was inactive. The molecule was called inactive in test [9], in test [10], in [11] and in test [12].
As for `O=C(Nc1ccc(Br)cc1)c1cc(Br)cc(Br)c1O`, the AC50 in test [1] was 4.16 µM (active); in [2] it was 6.47 µM (active); in test [5] it was 4.92 µM (active). In addition, the result in test [4], in test [13], in [6], in test [7], in test [19] and in test [17] was inactive. For the same molecule, the outcome in [15], in test [20], in test [18], in test [9], in test [10] and in test [11] was inactive. The molecule was called inactive in test [12].

The values above are taken from PubChem BioAssay (EPA / NIEHS).
